Screening data (PubChem)
This is a sample that favours compounds with a hit; in the whole collection about 4% have one here.
tim23-1 inh: inhibits growth of tim23-1 mutant yeast. S. cerevisiae tim23-1 growth, BacTiter-Glo luminescence, 24 h. 1.3% of 330,000 active. inhibition, % at 20 µM;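 active means growth inhibition of the mutant yeast at or above 50%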;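 further: temperature-sensitive mutant grown at 25 °C; plate controls were DMSO-treated mutant yeast for no effect and medium wells lacking yeast for full effect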
tim10-1 inh: inhibits growth of tim10-1 mutant yeast; 2.2% of 330,000 active; AID 463190; S. cerevisiae tim10-1 ts strain growth, BacTiter-Glo, 24 h; inhibition, % at 20 µM;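 active means inhibition of at least 40%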;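 further: mutant grown at 25 °C; 0% = DMSO wells with yeast and 100% = wells holding no yeast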
TIM10 inh: inhibits growth of TIM10 yeast strain; S. cerevisiae TIM10 strain growth, BacTiter-Glo luminescence, 24 h; inhibition, % at 10 µM; 1.4% of 330,000 active; AID 463195;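 active means inhibition of 40% or more at the single tested concentration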;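 further: wild-type TIM10 isogenic control strain grown at permissive 25 °C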
NALP1 inh: NALP1 inhibition; inhibition, % at 10 µM; 0.61% of 280,000 active; S. cerevisiae NALP1/ASC/caspase-1 growth, X-gal OD620, 72 h; in the data active means inhibition mostly above about 24%, no sharp cut-off; inactive means mostly below about 32%
NLRP3 yeast inh: NALP3 inhibition in yeast. Yeast reconstituted NLRP3/ASC/caspase-1, beta-gal luminescence, 24 h. AID 2825. 0.39% of 330,000 active. inhibition, % at 10 µM;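 active means inhibition of 50% or more; inactive means inhibition below 50%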;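 further: plate controls were induced DMSO wells for no effect and uninduced yeast grown without galactose for full effect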
NALP3 confirm: NALP3 inhibition confirmation in yeast; inhibition, % at 10 µM; yeast expressing human NALP3, luminescence; 81% of 1,300 active; shares compounds with NLRP3 yeast inh; in the data active means inhibition above about 48%
Casp1 ASC ctr: active in yeast caspase-1-ASC counter-screen for NALP3 inhibitors. yeast expressing Caspase-1-ASC, luminescence counter screen. inhibition, % at 10 µM. 66% of 1,000 active. shares compounds with NLRP3 yeast inh
NALP3 retest: confirmation retest of NALP3 inhibitors in yeast. shares compounds with NLRP3 yeast inh. yeast expressing human NALP3, luminescence read-out. inhibition, % at 10 µM. 53% of 1,000 active
tim10-1 confirm: tim10-1 yeast growth inhibition, confirmed | inhibition, % at 20 µM | S. cerevisiae tim10-1 ts strain growth, BacTiter-Glo, 24 h | 56% of 7,400 active | shares compounds with tim10-1 inh;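 active means inhibition of yeast growth at or above a set limit in either of two repeat tests at 20 µM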;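 further: tim10-1 mutant grown at permissive 25 °C to find synthetic lethal compounds; 0% = DMSO yeast wells and 100% = medium wells without yeast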
TIM10 conf: TIM10 yeast growth inhibition, confirmed. 63% of 4,600 active. inhibition, % at 10 µM. S. cerevisiae tim10 strain growth, BacTiter-Glo luminescence, 24 h. shares compounds with TIM10 inh;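 active means inhibition of yeast growth at or above a set limit in either of two replicates at 10 µM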;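 further: this counterscreen used the strain with wild-type TIM10; 0% = yeast with DMSO and 100% = medium wells lacking yeast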
tim23-1 conf: tim23-1 yeast growth inhibition, confirmed; shares compounds with tim23-1 inh; S. cerevisiae tim23-1 growth, BacTiter-Glo luminescence, 24 h; inhibition, % at 20 µM; 83% of 4,400 active;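 active means inhibition above about 39% in either of two replicate wells at 20 µM, limit read from the data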;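 further: temperature-sensitive tim23-1 mutant grown at 25 °C; 0% = DMSO wells with yeast and 100% = medium wells without yeast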
* hit, by the source's call; nt = not tested or not shown; + = active, no number; ! = repeats disagree. Unless noted, no stated cut-off is given here; in the data, active means inhibition above about 50%; inactive means the rest.

SMILES	tim23-1 inh	tim10-1 inh	TIM10 inh	NALP1 inh	NLRP3 yeast inh	NALP3 confirm	Casp1 ASC ctr	NALP3 retest	tim10-1 confirm	tim23-1 conf	others
Cc1cc(Nc2ccccc2)nc2cc(O)ccc12	65*	-25	-63	52*	70*	82*	91*	60*	nt	9
Fc1cnc(N/N=C/c2ccc(-c3ccc(Br)cc3)o2)nc1N1CCOCC1	51*	43*	33	-15	11	nt	nt	nt	24	33
COc1cc2oc3ccccc3c(=O)c2cc1OC	63*	43*	7	10	62*	72*	55*	59*	21	53*
Nc1nc(-c2cc(-c3ccccc3)no2)cs1	80*	26	51*	-4	56*	75*	64*	61*	nt	75*	TIM10 conf=58*
C[C@H](NC(N)=O)C(=O)OCC(=O)NCc1cccs1	22	-12	-3	5	15	nt	nt	nt	nt	nt
O=C1C(=Nc2cccc(Cl)c2)CC(c2ccc(Cl)cc2)N1c1cccc(Cl)c1 (centres undefined)	nt	nt	nt	13	nt	nt	nt	nt	nt	nt
COc1ccc(NC(=O)c2ccc(CN3CCN(c4ccccc4)CC3)cc2)cc1	16	14	6	28	19	nt	nt	nt	nt	nt
CSCc1c(C(=O)OCC(=O)c2ccc[nH]2)oc2ccccc12	59*	51*	67*	nt	51*	68*	55*	42	19	74*	TIM10 conf=63*
O=C(Nc1ccccc1)C1C(c2ccccc2)C1(Cl)Cl (centres undefined)	55*	43*	25	9	59*	72*	64*	60*	24	48*
COC(=O)c1ccccc1NC(=S)N(Cc1ccc2c(c1)OCO2)Cc1cc2cccc(C)c2[nH]c1=O	22	20	27	3	10	nt	nt	nt	nt	nt
Cc1csc(=NC(=O)c2ccccc2)n1C	55*	3	44*	2	62*	75*	73*	68*	nt	54*	TIM10 conf=38*
Cc1cc(C)n2nc(SCC(=O)N3CCN(c4ccccc4)CC3)nc2n1	6	3	5	nt	19	nt	nt	nt	nt	nt
C=CCOc1ccccc1C(=O)/C=C1/C(=O)Nc2ccccc21	89*	50*	80*	-23	59*	75*	53*	59*	+	16	TIM10 conf=64*
Cc1ccccc1Cc1ccc(Cl)nn1	12	20	4	-14	14	nt	nt	nt	nt	nt
CC(C)Oc1ccc(C(=O)/C=C2/C(=O)Nc3ccccc32)cc1	88*	69*	76*	-47	65*	76*	86*	64*	76*	85*	TIM10 conf=69*
COc1ccc2c(c1)CC/C2=N\OC(=O)c1cccc(C)c1	53*	62*	83*	36	52*	5	nt	nt	41*	82*	TIM10 conf=-13
O=C1NC(=Nc2ccccc2)S/C1=C\c1cccs1	65*	24	31	nt	56*	30	nt	nt	nt	72*
Cc1cc(C)cc(NC(=O)N2CCN(S(C)(=O)=O)CC2)c1	14	8	-11	13	0	nt	nt	nt	nt	nt
CCOC(=O)c1c(C)[nH]c(C(=O)OCC(=O)Nc2cc(C)nn2-c2ccccc2)c1C	-10	-24	-22	nt	17	nt	nt	nt	nt	nt
O=C1/C(=C/c2ccccc2)CCC1C1CCCC1 (centres undefined)	17	16	12	39	23	nt	nt	nt	nt	nt
CC(=Nc1cccc(O)c1)c1sc2ccccc2c1O	63*	37	18	7	52*	50*	19	23	nt	63*
Cc1cc(OCc2cc(C(=O)N3CCC(Oc4cccnc4)CC3)no2)cc(C)c1Cl	51*	61*	41*	8	7	nt	nt	nt	38*	55*	TIM10 conf=47*
COC(Cn1c2c(c3cc(C)ccc31)CCCC2NCc1ccccc1)OC (centres undefined)	nt	nt	nt	-22	nt	nt	nt	nt	nt	nt
Cc1ccc(Nc2c(-c3ccccn3)nc3cc(C)ccn23)cc1	57*	36	25	-3	53*	63*	50*	41	nt	50*
O=C(NCCC1=CCCCC1)c1c(O)nc2sccn2c1=O	75*	42*	36	nt	67*	79*	48	56*	1	62*
